Source: PubChem
Sampled rows, rich in hits. Any-hit rate of the full collection: about 6.7%.
PINK1 modulator – A Quantitative High throughput Screen to Identify Chemical Modulators of PINK1 Expression. PINK1 immunofluorescence, high-content cytometry, 24 h. Potency, µM (series often up to 76.6 µM), without a hit: at the top dose activation (PINK1 increase), hits mostly activators. 410,000 compounds, 0.2% hits; active = well fitted activation curve with a large enough effect; inconclusive = small, poorly fitted or top-dose-only effect; cell line not stated here; also: % of control where 0% means no effect; nearly all actives have a fitted effect of over 65% in size
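Stable cell line, 250 cells/well, 12 h attachment; compounds pinned at 5 concentrations, 24 h; CCCP control. Fixed with nuclear dye, primary antibodies 12 h at 10 degrees C, secondary plus cell stain; laser-scanning cytometer read.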
SW480 rereplic – A quantitative high throughput screen for small molecules that induce DNA re-replication in SW480 colon adenocarcinoma cells | SW480 DNA re-replication, Hoechst DNA content imaging, 48 h | AID 624297, 2012 | Potency, µM (top dose mostly 46.1 µM), inactives show top-dose re-replication activation, most hits filed as activators | 340,000 compounds, 1.8% hits; also: % of control where 0% means no effect; nearly all actives have a fitted effect of over 55% in size
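DNA re-replication was detected as more nuclei of elevated Hoechst intensity after 48 hr exposure to compound (23 nL pinned per well of 250 cells).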
MCF10A rereplic – A quantitative high throughput screen for small molecules that induce DNA re-replication in MCF 10a normal breast cells | AID 624296, 2012 | MCF 10A DNA re-replication, Hoechst nuclear intensity, 48 h | 350,000 compounds, 2.9% hits | Potency, µM (highest dose often 46.1 µM), for the others: top-dose activity, positive = re-replication, actives largely listed as activators; also: % of control where 0% means no effect; nearly all actives have a fitted effect of over 50% in size
KB-3-1 tox – qHTS assay for MDR1-selective chemotherapeutics: Primary screen using the parental adenocarcinoma cell KB-3-1; KB-3-1 viability, CellTiter-Glo ATP luminescence, 72 h; Potency, µM (top dose mostly 46.1 µM), usual class: cytotoxic; 400,000 compounds, 1.4% hits; AID 1347075, 2019; also: % is scaled to controls: 0 for no effect and ±100 for the full control effect; nearly all actives have a fitted effect of over 60% in size
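Parental KB-3-1 viability, qHTS format: 72 h compound exposure, 37 °C; CellTiter-Glo; media-only wells and DMSO plates as controls; concentration-effect fits on corrected data.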
KB-V1 cytotox – qHTS assay for MDR1-selective chemotherapeutics: Primary screen using the drug-selected MDR subline cells KB-V1; KB-V1 MDR cells viability, CellTiter-Glo, 72 h; Potency, µM (titrated, usually from 46.1 µM), hits mostly cytotoxic; 400,000 compounds, 3.4% hits; AID 1347076, 2019; also: % is scaled to controls: 0 for no effect and ±100 for the full control effect; nearly all actives have a fitted effect of over 60% in size
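qHTS viability screen in drug-selected KB-V1 MDR cells: 72 h compound treatment at 37 degrees C, ATP luminescence end point.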
Active calls of the source: *; i = inactive; u = inconclusive; x = no result shown; [ ] = dose if it differs, or a comment. Unless noted, calls follow the shape of the dose curve; as a rule, active = well fitted curve in the direction sought with a large enough effect; inconclusive = small, poorly fitted or top-dose-only effect, or another doubt; inactive = no such curve, though single readings can be large; an effect the other way counts as inactive or inconclusive. Potency is read from the fitted curve at half-maximal effect.

SMILES	PINK1 modulator	SW480 rereplic	MCF10A rereplic	KB-3-1 tox	KB-V1 cytotox
COc1ccccc1NC(=S)NCCN1CCOCC1	-1%	-2%	10%	i	i
FC(F)(F)c1ccc(/C=N/NC(=S)NC2CCCCC2)cc1	7%	10%	18µM*	i	i
O=C(Nc1ccc(F)c(F)c1)c1ccc(=O)n(Cc2ccc(F)cc2)c1	-4%	x	x	i	i
Cc1ccc(C)c(NC(=O)Nc2cc3c(cc2N2CCCCC2)n(C)c(=O)n3C)c1	0%	x	x	x	x
Cc1nn(Cc2c(F)c(F)c(F)c(F)c2F)c(C)c1NC(=O)c1cccc(COc2ccccc2Cl)c1	29%[38.3 µM]	-2%	-4%	i	2.6µM*
O=C(CC1CCCCC1)N1CCCC(c2nc(-c3ccc(S(=O)(=O)N4CCCC4)cc3)no2)C1 (configuration not stated)	x	-8%	u	i	8.2µM*
Cc1ccccc1NC(=O)c1c(C)oc2ccc(O)c(CN3CCCCCC3)c12	1%	x	x	x	x
CCN(CC)c1ccc(/C=N/NC(=S)NCc2ccccc2)cc1	3%	u	21µM*	i	i
O=C1COc2ccc(C(=O)CSc3nc4ccccc4c(=O)n3-c3ccc(Cl)c(Cl)c3)cc2N1	-2%	18µM*	13µM*	i	u
CCc1ccccc1NC(=S)NCC1CCN(c2ccc(OC)cc2)C1 (configuration not stated)	0%	-8%	u	u	21µM*
CCCNC(=O)COc1coc(CN2CCN(c3ccc(F)cc3)CC2)cc1=O	-1%	-1%	11%	i	i
Cc1ccc(O)c(C2=Nc3ccccc3N=C(c3cccs3)C2)c1	0%	3%	21µM*	u	15µM*
COc1ccc(C(=O)N(Cc2ccco2)Cc2cccs2)cc1	-1%	x	x	x	x
O=[N+]([O-])c1ccc2nc(-c3ccc(Cl)cc3)n(OCc3ccccc3)c2c1	4%	-11%	7%	i	i
CCOc1ccc(N/C=C/C(=O)c2ccccc2)c([N+](=O)[O-])c1	2%	0%	7%	16µM*	u
CCCSCCCNC(=O)c1cc2n(n1)CCCN(Cc1ccc(C)cc1)C2=O	0%	x	x	u	i
CCN(CC)c1ccc(/C=N/NC(=O)c2ccoc2C)c(O)c1	4%	13µM*	u	12µM*	u
CCCCn1c(=O)cc(O)c2ccccc21	-3%[38.3 µM]	2%	-1%	i	i
CC1CCN(C(C(=O)NC2CCCCC2)c2cc3c(cc2[N+](=O)[O-])OCO3)CC1 (configuration not stated)	4%	u	-79%	i	u
CC1(C)CC(N=c2cc(-c3ccccc3)oc3ccc(Cl)cc23)CC(C)(C)N1	-2%	u	u	21µM*	u
O=C(Nc1ccc(OC(F)F)c(Cl)c1)Nc1ccc2c(c1)OCO2	10%	-4%	u	u	u
CC(OC(=O)/C(C#N)=C/c1ccc(N(C)C)cc1)C(=O)N(C)c1ccccc1 (configuration not stated)	1%	4%	u	i	18µM*
CCN(CC)S(=O)(=O)c1cccc(C(=O)N/N=C(\C)c2ccc(O)cc2O)c1	7%	1.8µM*	3.7µM*	i	u
O=Cc1ccc(F)c([B-](F)(F)F)c1	-1%	-4%	1%	i	i
CCn1c(-c2ccccc2F)nc2cc(NC(C)=O)cc(C(=O)NCC3CCOCC3)c21	0%	x	x	x	x
SMILES	PINK1 modulator	SW480 rereplic	MCF10A rereplic	KB-3-1 tox	KB-V1 cytotox
CC(C)c1ccc(N(C(=O)c2snc(C(N)=O)c2N)C(C(=O)NCC2CCCO2)c2ccc(N(C)C)cc2)cc1 (configuration not stated)	9%	2%	u	u	21µM*
COc1ccc(OC)c(C(=O)/C=C/c2cccnc2)c1	-2%	21µM*	12µM*	u	u
CO[C@H]1C[C@@H](O[C@@H]2[C@H](C)[C@H](O[C@@H]3O[C@@H](C)C[C@@H](N(C)C)[C@@H]3O)[C@H](C)C[C@]3(CO3)C(=O)[C@H](C)[C@H](O)[C@H](C)[C@H](C)OC(=O)[C@@H]2C)O[C@@H](C)[C@H]1O	x	2%[20.6 µM]	4%[20.6 µM]	x	x
COc1ccc(-n2c(C)cc(C(=O)Cn3nnc4ccccc4c3=O)c2C)cc1	u	4%	19%	i	i
CCS(=O)(=O)c1ncc(Cl)c(C(=O)Nc2ccc(C)cc2)n1	-2%	3.7µM*	5.8µM*	u	i
CS(=O)(=O)N(CC(=O)N/N=C/c1cccc2c1OCCO2)c1ccccc1Br	1%	-7%	-9%	i	i
CCOC(=O)C1=CNS(=O)(=O)NC1c1ccccc1 (configuration not stated)	-1%	2%	-6%	i	i
Cc1ccc(C2=CSC3=NCCN23)cc1	-1%	0%	7.3µM*	i	i
Cc1cccc(N2CCN(C(=O)Cc3cn(C)c4ccccc34)CC2)c1C	-2%	u	18µM*	u	18µM*
O=C(Nc1nc2ccccc2s1)c1cc2c(s1)-c1ccccc1OC2	-1%	6.5µM*	u	i	i
CCOC(=O)c1[nH]c2cc(OC)c(OC)cc2c1NC(=O)CN(C)C1CCCCC1	4%[38.3 µM]	0%	10%	u	7.3µM*
O=C(c1ccc(CSc2nc3ccncc3n2Cc2cccc(F)c2)cc1)N1CCCCCC1	-1%	x	x	i	i
O=S(=O)(c1ccc(F)cc1)c1nc(-c2ccccc2F)oc1N1CCCCC1	-6%[38.3 µM]	10%	16%	i	3.7µM*
CCC1(C)Cc2c(sc3nnn(CC(=O)Nc4ccccc4)c(=O)c23)CO1 (configuration not stated)	8%[38.3 µM]	2%	-3%	i	7.3µM*
Cc1ccc(C(=O)c2nc(C(=O)NCCO)nc3ccccc23)cc1	0%	-20%	7%	i	i
